{"source": "the supplement of paper PMC10981050", "note": "Where a name gives a salt, the structure may show the parent alone.", "data": [{"tested_on": "MARIMO", "test": "cell viability relative to vehicle control; higher = less cytotoxic", "conditions": "10 µM; SRSF2 genotype: SRSF2 P95H/wt", "outline": "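Each screen used CRISPR-edited mutant and wild-type clones from four leukaemia lines. Compounds were acoustically dispensed at a single 10 µM dose, and CellTiter-Glo luminescence was read after 48 h with the supernatant first removed. Viability was analysed in Genedata Screener and given as percent of the on-plate vehicle control.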", "units": {"cell viability": "%"}, "values": [{"smiles": "NC(=O)c1cccc2cn(-c3ccc(C4CCCNC4)cc3)nc12", "note": "(stereo not drawn) [MK-4827(Niraparib)]", "cell viability": 40.9}, {"smiles": "CCOC(=O)C1=C(COCCN)NC(C)=C(C(=O)OC)C1c1ccccc1Cl", "note": "(stereo not drawn) [Amlodipine besylate (Norvasc)]", "cell viability": 76.8}, {"smiles": "Cc1ccccc1C(OCCN(C)C)c1ccccc1", "note": "(stereo not drawn) [Orphenadrine citrate (Norflex)]", "cell viability": 79.7}, {"smiles": "Cc1ccc(C(C)C)cc1O", "note": "[Carvacrol]", "cell viability": 95.5}, {"smiles": "CN1CCN(c2ccc(C(=O)Nc3n[nH]c4ccc(Cc5cc(F)cc(F)c5)cc34)c(NC3CCOCC3)c2)CC1", "note": "[Entrectinib (RXDX-101)]", "cell viability": 0.56}, {"smiles": "Nc1nc(N)nc(-c2cc(Cl)ccc2Cl)n1", "note": "[Irsogladine]", "cell viability": 102}, {"smiles": "O=C(Nc1ncc([N+](=O)[O-])s1)c1ccccc1O", "note": "[Tizoxanide]", "cell viability": 90.3}, {"smiles": "CO[C@H]1C[C@@H]2CC[C@@H](C)[C@@](O)(O2)C(=O)C(=O)N2CCCC[C@H]2C(=O)O[C@H]([C@H](C)C[C@@H]2CC[C@H](n3cnnn3)[C@H](OC)C2)CC(=O)[C@H](C)/C=C(\\C)[C@@H](O)[C@@H](OC)C(=O)[C@H](C)C[C@H](C)/C=C/C=C/C=C/1C", "note": "[Zotarolimus (ABT-578)]", "cell viability": 77}, {"smiles": "O=C(c1ccc(OCCCc2c[nH]cn2)cc1)C1CC1", "note": "[Ciproxifan Maleate]", "cell viability": 85.2}, {"smiles": "Cc1ccc2nc(CN(CCN(Cc3nc4ccc(C)cc4[nH]3)Cc3nc4ccc(C)cc4[nH]3)Cc3nc4ccc(C)cc4[nH]3)[nH]c2c1", "cell viability": 0.68}, {"smiles": "Nc1c(Br)cc(Br)cc1CN[C@H]1CC[C@H](O)CC1", "note": "[Ambroxol]", "cell viability": 96.2}, {"smiles": "O=c1cc(-c2ccc(O)c(O)c2)oc2cc(O)c([C@@H]3O[C@H](CO)[C@@H](O)[C@H](O)[C@H]3O)c(O)c12", "note": "[Homoorientin]", "cell viability": 83.8}, {"smiles": "CC(C)(O)CC(=O)NCCn1ccc2ncnc(Nc3ccc(Oc4cccc(C(F)(F)F)c4)c(Cl)c3)c21", "cell viability": 69.7}, {"smiles": "C=CC(=O)Nc1cccc(Nc2nc(Nc3ccc(OCCOC)cc3)ncc2F)c1", "cell viability": 62.1}, {"smiles": "Cc1ncc(COP(=O)(O)O)c(C=O)c1O", "note": "[Pyridoxal phosphate]", "cell viability": 100}, {"smiles": "NC(=O)c1cnccn1", "note": "[Pyrazinamide (Pyrazinoic acid amide)]", "cell viability": 104}, {"smiles": "O=C(O)c1ccc(O)c(O)c1", "note": "[Protocatechuic acid]", "cell viability": 93.1}, {"smiles": "O=C(NC(NC(=S)Nc1ccc(F)c([N+](=O)[O-])c1)C(Cl)(Cl)Cl)C(c1ccccc1)c1ccccc1", "note": "(stereo not drawn)", "cell viability": 35.5}, {"smiles": "O=C1CCN(c2ccccc2)N1", "note": "[Phenidone]", "cell viability": 102}, {"smiles": "C[C@@H]1CC[C@@]2(OC1)O[C@H]1C[C@H]3[C@@H]4CC=C5C[C@@H](O[C@@H]6O[C@H](CO)[C@@H](O)[C@H](O)[C@H]6O)CC[C@]5(C)[C@H]4CC[C@]3(C)[C@H]1[C@@H]2C", "note": "[Trillin]", "cell viability": 76.7}, {"smiles": "COc1ccc(C[C@@H]2c3cc(Oc4cc(C[C@@H]5c6cc(O)c(OC)cc6CCN5C)ccc4O)c(OC)cc3CCN2C)cc1", "note": "[Isoliensinine]", "cell viability": 10.2}, {"smiles": "CCCCCCCCOc1ccccc1C(=O)Nc1ccc(C(=O)OCC[N+](C)(CC)CC)cc1", "note": "[Otilonium Bromide]", "cell viability": 84.9}, {"smiles": "COC(=O)c1cc(O)c(O)c(O)c1", "note": "[Methyl gallate]", "cell viability": 89.7}, {"smiles": "O=C(O)Cc1cccc2ccccc12", "note": "[Potassium 1-Naphthaleneacetate]", "cell viability": 97.4}, {"smiles": "O=c1[nH]c(=O)n([C@H]2C[C@H](O)[C@@H](CO)O2)cc1C(F)(F)F", "note": "[Trifluridine (Viroptic)]", "cell viability": 48.5}, {"smiles": "C[C@@H](Oc1cc(-n2cnc3ccc(CN4CCN(C)CC4)cc32)sc1C(N)=O)c1ccccc1C(F)(F)F", "cell viability": 35.9}, {"smiles": "COc1cccc(OC)c1C(=O)OCc1cc(O)ccc1O[C@@H]1O[C@H](CO)[C@@H](O)[C@H](O)[C@H]1O", "note": "[Curculigoside]", "cell viability": 110}, {"smiles": "OC[C@@H](O)[C@@H](O)[C@H](O)[C@@H](O)CO", "note": "[Sorbitol (Glucitol)]", "cell viability": 103}, {"smiles": "CC(=O)CCC=C(C)CCC=C(C)CCC=C(C)CCC=C(C)C", "note": "[Teprenone]", "cell viability": 80.2}, {"smiles": "C[C@]12CC[C@@H]3c4ccc(O)cc4CC[C@H]3[C@@H]1CC[C@@H]2O", "note": "[Estradiol]", "cell viability": 93.2}, {"smiles": "CCCNC(C)C(=O)Nc1c(C)csc1C(=O)OC", "note": "(stereo not drawn) [Articaine HCl]", "cell viability": 107}, {"smiles": "O=C1N=C(N2CCOCC2)CN1c1ccc(Cl)cc1", "cell viability": 99.3}, {"smiles": "COc1cc(N2CCC(N3CCN(C)CC3)CC2)ccc1Nc1ncnc(Nc2ccccc2S(=O)(=O)C(C)C)n1", "cell viability": 56.7}]}]}
